# Assay outcomes deposited in PubChem by National Center for Advancing Translational Sciences (NCATS).
# KB-V1 cytotox = qHTS assay for MDR1-selective chemotherapeutics: Primary screen using the drug-selected MDR subline cells KB-V1 | 3.4% of 400,000 active | AID 1347076, 2019 | Potency, µM (top dose mostly 46.1 µM), most hits filed as cytotoxic | KB-V1 MDR cells viability, CellTiter-Glo, 72 h; also: nearly all actives have a fitted effect of over 60% in size
#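 Potencies derive from concentration-effect curves fitted to normalized luminescence (CellTiter-Glo) of KB-V1 cells treated for 72 h at 37 degrees C in phenol-red-free DMEM containing 10% FBS.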
# KB-3-1 tox = qHTS assay for MDR1-selective chemotherapeutics: Primary screen using the parental adenocarcinoma cell KB-3-1. KB-3-1 viability, CellTiter-Glo ATP luminescence, 72 h. AID 1347075, 2019. 1.4% of 400,000 active. Potency, µM (top dose mostly 46.1 µM), hits mostly cytotoxic; also: nearly all actives have a fitted effect of over 60% in size
#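 Parental KB-3-1 adenocarcinoma cells in phenol-red-free DMEM with 10% FBS were pin-treated with compounds at several concentrations, incubated 72 h at 37 °C, and viability read by CellTiter-Glo luminescence; concentration-effect curves were fitted after normalization.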
# HT1080NT lethal = qHTS for induction of synthetic lethality in tumor cells producing 2HG: qHTS for the HT-1080-NT fibrosarcoma cell line; HT-1080-NT fibrosarcoma viability, CellTiter-Glo ATP luminescence, 48 h; Potency, µM (doses to about 46.1 µM), for inactives: at the highest dose activity, negative = less viability, actives largely listed as cytotoxic; 1.6% of 360,000 active; AID 686970, 2013;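 also: NT is the 2HG producing partner of a matched IDH1 knockdown line; 0% = DMSO-treated cells and -100% = media-only wells without cells; nearly all actives have a fitted effect of over 55% in size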
#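 Compounds were tested in concentration-response format on HT-1080-NT cells for 48 hours at 37 degrees C. Cell viability came from CellTiter-Glo luminescence; curves were classified by r2, response magnitude and activity.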
# TDP1 cell CPT = qHTS for Inhibitors of human tyrosyl-DNA phosphodiesterase 1 (TDP1): qHTS in cells in presence of CPT; 12% of 420,000 active; chicken DT40 Tdp1-/-;hTDP1 cells + 20 nM CPT, ATP luminescence, 48 h; Potency, µM (titrated, usually from 46.2 µM), without a hit: at the highest dose activity change, negative = growth inhibition, most hits filed as inhibitors; also: nearly all actives have a fitted effect of over 55% in size
#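 Chicken DT40 Tdp1-/- cells stably complemented with human TDP1 were seeded at 400 cells/well in medium containing 20 nM camptothecin, exposed to pin-transferred compounds, and grown at 37 °C for at least 48 hr. Viability was read as ATP luminescence.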
# HT1080 IDH1KD tx = qHTS for induction of synthetic lethality in tumor cells producing 2HG: qHTS for the HT-1080-IDH1KD cell line | HT-1080 IDH1 knockdown viability, ATP luminescence, 48 h | 2% of 360,000 active | Potency, µM (doses to about 46.1 µM), for inactives: at the highest dose activity, negative = toxicity, hits mostly cytotoxic | AID 686971, 2013;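 also: 0% = DMSO wells and -100% = cell-free medium wells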
#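 Cytotoxicity counter-line: IDH1KD HT-1080, 48 h, CellTiter-Glo. Curves classed by r2, magnitude and activity.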
# TDP1 cell noCPT = qHTS for Inhibitors of human tyrosyl-DNA phosphodiesterase 1 (TDP1): qHTS in cells in absence of CPT. 15% of 420,000 active. AID 686978, 2013. Potency, µM (top dose mostly 46.2 µM), for the others: at the highest dose activity change, negative = growth inhibition, actives largely listed as inhibitors. DT40 Tdp1-/- hTDP1 cells, no CPT, ATP luminescence, 48 h; also: nearly all actives have a fitted effect of over 55% in size
#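 Growth kinetics read by CellTiter-Glo luminescence after ≥48 hr at 37 °C. Cells: DT40 Tdp1-/- stably carrying human TDP1, 400 per well, compound exposure in the absence of CPT (DMSO vehicle).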
# An asterisk follows results filed as active; i = inactive; ? = inconclusive; / = no result given; [ ] = dose if it differs, or a comment. In the library only some 19% were active in any assay of this set; here they are far more common. Calls follow the shape of the dose curve; as a rule, active = well fitted curve in the direction sought with a large enough effect; inconclusive = small, poorly fitted or top-dose-only effect, or another doubt; inactive = no such curve, though single readings can be large; an effect the other way counts as inactive or inconclusive. Unless noted, % is scaled to controls: 0 for no effect and ±100 for the full control effect; potency is read from the fitted curve at half-maximal effect.
SMILES,KB-V1 cytotox,KB-3-1 tox,HT1080NT lethal,TDP1 cell CPT,HT1080 IDH1KD tx,TDP1 cell noCPT
O=C(CN1CCOCC1)Nc1ccc([N+](=O)[O-])cc1Br,i,i,0%,?,-1%,?
COc1cc2c(cc1OC)C(CC(=O)O)N(C(=O)CC1CCCC1)CC2 (stereo not given),i,i,20%,10%,14%,-10%
CCCN(CC1CC1)C(=O)COC(=O)c1oc2ccc(OCC)cc2c1C,i,i,-8%,-18%,-7%,6.5µM*
COc1ccc(CCN(Cc2cccs2)S(=O)(=O)c2ccc(S(=O)(=O)N3CCCCCC3)cc2)cc1OC,?,i,1%,?,18%,9.2µM*
CC12c3ccccc3C(c3ccccc31)C1C(=O)N(Cc3cccnc3)C(=O)[C@H]12 (stereo not given in full),i,i,-3%,18µM*,-2%,?
CCOc1ccc(S(=O)(=O)N(CC(N)=O)c2ccc(C)cc2)cc1,i,i,-1%,-22%,-5%,-24%
COc1cc(/C=N/NC(=O)c2cc(-c3cccc(Br)c3)nc3ccccc23)cc(OC)c1O,?,?,?,21µM*,12µM*,?
Cc1ccc2[nH]c(=O)c(CN(CCCN(C)C)C(=O)Nc3ccc(F)cc3)cc2c1,i,i,0%,?,1%,13µM*
Cc1cc(N2CCN(c3ccccc3)CC2)n2cc(-c3ccccc3)nc2n1,?,i,2%,?,3%,10µM*
C=CC[C@@H](Cc1ccc(F)cc1)C(=O)OC[C@H]1CCCN1C(=O)[C@H](CC=C)CC(=O)NCCO,i,i,10%,?,13%,?
COc1cccc(C(=O)N(Cc2cc3ccc(C)cc3nc2N(C)C)C2CC2)c1OC,/,/,/,-26%[9.04 µM],/,-97%
COc1ccc(C2C(Oc3ccccc3)C(=O)N2c2cc(C)ccc2C)cc1OC (stereo not given),6.5µM*,i,2%,0%,2%,-4%
CC(C)C(NS(=O)(=O)c1cccc(C(F)(F)F)c1)C(=O)NCc1cccs1 (stereo not given),i,i,2%,1%,3%,?
O=C(O)c1ccc(N2CCN(c3ccc(Cl)cc3)CC2)c([N+](=O)[O-])c1,i,i,-8%,11%,-12%,-4%
Cc1cc2oc(C(=O)Nc3ccc(S(N)(=O)=O)cc3)cc(=O)c2cc1C,i,i,/,2%,/,-23%
Cc1cc(C(=O)OCC(=O)NCc2ccco2)c(C)n1-c1ccc(F)cc1,1.3µM*,?,?,0.65µM*,?,0.82µM*
Cc1cc(N/N=C/c2cccc(Cl)c2)nc(-n2nc(C)cc2C)n1,?,i,?,0.58µM*,?,0.82µM*
CC(OC(=O)c1cc(=O)[nH]c2ccccc12)C(=O)NC1CCCC1 (stereo not given),/,/,0%,-7%,-6%,0%
O=C(NCC1CCCO1)c1cc(-c2ccncc2)nc2ccccc12 (stereo not given),i,i,1%,-10%,-10%,?
